How the values were obtained:
Test in all cases: PBM binding z-score (relative to random genomic background probes); higher = stronger binding; sequences stand for … in GC…GCGATTGACAGCGTAGAATGAAGG
[1] = tested on: PPARg:RXRa DBDmut IVT, anti-RXR (DBD mutation: RXRa K156A/R161A, NR concentration 270 nM, RXRa partner concentration 90 nM)
Summary of the method: (§1)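 Custom Agilent 4×180K protein-binding microarrays carried double-stranded probes, each with a 34-nt variable region. These regions held direct-repeat seeds, single-nucleotide variants, half-site ablations and random human genomic background sequences. Ligand-free nuclear receptor dimers were incubated on the arrays for 1 h, antibodies against each partner (one per run) detected binding, and scanned fluorescence was regression-normalized. Binding z-scores take the random background probes as reference.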

[2] = tested on: PPARg:RXRa IVT, anti-PPARg (NR concentration 270 nM, RXRa partner concentration 90 nM)
Summary of the method: as §1

[3] = tested on: PPARg DBDmut:RXRa IVT, anti-PPARg (DBD mutation: PPARg1 K132A/R137A, NR concentration 270 nM, RXRa partner concentration 90 nM)
Summary of the method: as §1

[4] = tested on: PPARg DBDmut IVT, anti-PPARg (DBD mutation: PPARg1 K132A/R137A, NR concentration 270 nM)
Summary of the method: as §1

[5] = tested on: PPARg homodimer (NR concentration 180 nM)
Summary of the method: as §1

[6] = tested on: PXR:RXRa (NR concentration 270 nM, RXRa partner concentration 90 nM)
Summary of the method: as §1

[7] = tested on: PXR homodimer (NR concentration 270 nM)
Summary of the method: as §1

[8] = tested on: RARa:RXR (NR concentration 270 nM, RXRa partner concentration 90 nM)
Summary of the method: as §1

[9] = tested on: RARa homodimer (NR concentration 270 nM)
Summary of the method: as §1

[10] = tested on: RARb:RXRa (NR concentration 270 nM, RXRa partner concentration 90 nM)
Summary of the method: as §1

CCTCGGAGGACAGAAGGTAAGAGCTGTCCGCTTT
PBM binding z-score [1]: -0.432
PBM binding z-score [2]: -0.658
PBM binding z-score [3]: -1.58
PBM binding z-score [4]: -1.77
PBM binding z-score [5]: -0.354
PBM binding z-score [6]: -0.918
PBM binding z-score [7]: -0.487
PBM binding z-score [8]: -0.713
PBM binding z-score [9]: -0.583
PBM binding z-score [10]: 0.19

GCATATAGGTAATACAAGGTGAAATTCCGATTGT
PBM binding z-score [1]: 3.71
PBM binding z-score [2]: 2.81
PBM binding z-score [3]: 0.826
PBM binding z-score [4]: 1.54
PBM binding z-score [5]: 0.323
PBM binding z-score [6]: 0.55
PBM binding z-score [7]: 0.0431
PBM binding z-score [8]: 1.17
PBM binding z-score [9]: 0.97
PBM binding z-score [10]: 0.349

CCTAGCAGGCCTATCTGGGTCACTCAAGGCTTGA
PBM binding z-score [1]: 3.65
PBM binding z-score [2]: 4.63
PBM binding z-score [3]: -0.467
PBM binding z-score [4]: -0.863
PBM binding z-score [5]: 0.541
PBM binding z-score [6]: 0.789
PBM binding z-score [7]: -0.468
PBM binding z-score [8]: 1.38
PBM binding z-score [9]: -0.645
PBM binding z-score [10]: 0.909

CAAACTAGGTCAAGGACAAAGTCGGTTTGTGCCA
PBM binding z-score [1]: 8.57
PBM binding z-score [2]: 8.47
PBM binding z-score [3]: 0.998
PBM binding z-score [4]: 1.42
PBM binding z-score [5]: 2.03
PBM binding z-score [6]: 1.6
PBM binding z-score [7]: 0.0226
PBM binding z-score [8]: 1.91
PBM binding z-score [9]: -0.478
PBM binding z-score [10]: 4.15

GCTAGTTGGTCAGTAAAGGGTCACACACCGGTCG
PBM binding z-score [1]: 0.794
PBM binding z-score [2]: 2.2
PBM binding z-score [3]: -0.362
PBM binding z-score [4]: -0.645
PBM binding z-score [5]: 2.52
PBM binding z-score [6]: 3.32
PBM binding z-score [7]: 0.202
PBM binding z-score [8]: 4.15
PBM binding z-score [9]: 0.553
PBM binding z-score [10]: 3.43

TCATACAGGTAAATGCTAGGTGAAAGTCCGATCT
PBM binding z-score [1]: 2.68
PBM binding z-score [2]: 1.46
PBM binding z-score [3]: 0.656
PBM binding z-score [4]: 0.391
PBM binding z-score [5]: 0.443
PBM binding z-score [6]: 0.585
PBM binding z-score [7]: 0.0342
PBM binding z-score [8]: 0.804
PBM binding z-score [9]: 0.732
PBM binding z-score [10]: 0.542

TCTTGTAGATTAAGCAGGTTAAGAAAGCCTGAGT
PBM binding z-score [1]: 1.64
PBM binding z-score [2]: 0.902
PBM binding z-score [3]: 0.0777
PBM binding z-score [4]: 0.04
PBM binding z-score [5]: -0.0749
PBM binding z-score [6]: 0.401
PBM binding z-score [7]: 0.0794
PBM binding z-score [8]: 0.419
PBM binding z-score [9]: 0.0226
PBM binding z-score [10]: 0.106

TCGAGTAGGTTACCAATGGGGCATTCCGCTTTCT
PBM binding z-score [1]: 3.12
PBM binding z-score [2]: 2.43
PBM binding z-score [3]: -0.775
PBM binding z-score [4]: -0.0752
PBM binding z-score [5]: -0.326
PBM binding z-score [6]: -0.00662
PBM binding z-score [7]: -1.08
PBM binding z-score [8]: 0.186
PBM binding z-score [9]: -1.04
PBM binding z-score [10]: 0.81

CCTAGTTGGTCAGGAGGACACACACCGGATATGA
PBM binding z-score [1]: 0.664
PBM binding z-score [2]: 1.14
PBM binding z-score [3]: -0.182
PBM binding z-score [4]: 0.142
PBM binding z-score [5]: 0.859
PBM binding z-score [6]: -0.126
PBM binding z-score [7]: 0.473
PBM binding z-score [8]: 0.228
PBM binding z-score [9]: 1.7
PBM binding z-score [10]: 1.4

TCTGTTAGTTGAAGGGCAACCGACGAGTCCGTTT
PBM binding z-score [1]: 1.61
PBM binding z-score [2]: 1.1
PBM binding z-score [3]: 0.429
PBM binding z-score [4]: 0.734
PBM binding z-score [5]: 1.19
PBM binding z-score [6]: 0.704
PBM binding z-score [7]: 1.02
PBM binding z-score [8]: 0.521
PBM binding z-score [9]: 0.738
PBM binding z-score [10]: 1.65

CCTAGCAGGCCAATCTGGGTCGCTCAAGGCTTGA
PBM binding z-score [1]: 1.28
PBM binding z-score [2]: 2.66
PBM binding z-score [3]: -1.25
PBM binding z-score [4]: -1.04
PBM binding z-score [5]: -0.519
PBM binding z-score [6]: 0.776
PBM binding z-score [7]: -0.579
PBM binding z-score [8]: 1.45
PBM binding z-score [9]: -0.891
PBM binding z-score [10]: 0.807

CCGAGTAGGTTATGGGGCATGCAGGCAACGGTGA
PBM binding z-score [1]: 2.71
PBM binding z-score [2]: 3.37
PBM binding z-score [3]: -0.039
PBM binding z-score [4]: -0.361
PBM binding z-score [5]: 0.867
PBM binding z-score [6]: -0.014
PBM binding z-score [7]: -0.179
PBM binding z-score [8]: 0.374
PBM binding z-score [9]: 0.0539
PBM binding z-score [10]: 1.03

ATAACGAGGGCACGCTGAGTTGATAGCAGAGTAG
PBM binding z-score [1]: 4.2
PBM binding z-score [2]: 4.09
PBM binding z-score [3]: 1.98
PBM binding z-score [4]: 1.47
PBM binding z-score [5]: 0.669
PBM binding z-score [6]: 1.83
PBM binding z-score [7]: 0.518
PBM binding z-score [8]: 1.04
PBM binding z-score [9]: -0.277
PBM binding z-score [10]: 2.61

ATCGAAAGGTCGCGAGGTGAGTATACAGAAAGGC
PBM binding z-score [1]: 0.5
PBM binding z-score [2]: 3.13
PBM binding z-score [3]: 1.02
PBM binding z-score [4]: 0.918
PBM binding z-score [5]: 1.25
PBM binding z-score [6]: 3.33
PBM binding z-score [7]: 0.012
PBM binding z-score [8]: 4.35
PBM binding z-score [9]: 0.464
PBM binding z-score [10]: 4.48

ATCTCTAGGTAATAGTTCAGTGAATCCCGAGGAT
PBM binding z-score [1]: 2.36
PBM binding z-score [2]: 2.79
PBM binding z-score [3]: 1.15
PBM binding z-score [4]: 2.02
PBM binding z-score [5]: 1.07
PBM binding z-score [6]: 0.458
PBM binding z-score [7]: 0.386
PBM binding z-score [8]: 0.192
PBM binding z-score [9]: 1.4
PBM binding z-score [10]: 1.16

GCGAGTGGGGCATCAGCAGGTTACCATAACTTAA
PBM binding z-score [1]: 3.22
PBM binding z-score [2]: 2.59
PBM binding z-score [3]: -0.589
PBM binding z-score [4]: -0.427
PBM binding z-score [5]: 0.496
PBM binding z-score [6]: 0.25
PBM binding z-score [7]: -0.251
PBM binding z-score [8]: 0.531
PBM binding z-score [9]: -0.613
PBM binding z-score [10]: 0.812

TCATATAGGTAAACAGGTGAATGTCCGTAAGTTA
PBM binding z-score [1]: 4.88
PBM binding z-score [2]: 4.45
PBM binding z-score [3]: 1.34
PBM binding z-score [4]: 1.04
PBM binding z-score [5]: 1.16
PBM binding z-score [6]: 0.702
PBM binding z-score [7]: 0.0773
PBM binding z-score [8]: 1.09
PBM binding z-score [9]: 0.858
PBM binding z-score [10]: 0.708

ATCGATAGGTCGAAGGTGAGTATACCCACCCGAA
PBM binding z-score [1]: -0.27
PBM binding z-score [2]: 1.54
PBM binding z-score [3]: 0.544
PBM binding z-score [4]: -0.0222
PBM binding z-score [5]: 0.323
PBM binding z-score [6]: 0.78
PBM binding z-score [7]: 0.0246
PBM binding z-score [8]: 2.02
PBM binding z-score [9]: -0.0833
PBM binding z-score [10]: 1.76

CCAGACAGGTGAAAGGTAACCCAGTCTGGTACGC
PBM binding z-score [1]: 1.94
PBM binding z-score [2]: 3.53
PBM binding z-score [3]: -0.215
PBM binding z-score [4]: -0.209
PBM binding z-score [5]: 0.618
PBM binding z-score [6]: 0.694
PBM binding z-score [7]: -0.254
PBM binding z-score [8]: 1.53
PBM binding z-score [9]: 0.316
PBM binding z-score [10]: 1.27

ATCTCTAGGTAACCAAGTTCCGTGAATGCCGAAC
PBM binding z-score [1]: 3.6
PBM binding z-score [2]: 2.9
PBM binding z-score [3]: 0.664
PBM binding z-score [4]: 0.557
PBM binding z-score [5]: 0.453
PBM binding z-score [6]: 0.03
PBM binding z-score [7]: 0.0548
PBM binding z-score [8]: 0.264
PBM binding z-score [9]: 0.19
PBM binding z-score [10]: 0.435

CCTACTGTGCCAAGGTCATTGATCAGTCAAAGCA
PBM binding z-score [1]: 3.52
PBM binding z-score [2]: 3.07
PBM binding z-score [3]: -0.148
PBM binding z-score [4]: 0.41
PBM binding z-score [5]: 2.81
PBM binding z-score [6]: 3.87
PBM binding z-score [7]: 1.91
PBM binding z-score [8]: 3.76
PBM binding z-score [9]: 1.37
PBM binding z-score [10]: 3.28

CCTACTGCGCCACGAAAGGTCATTGATTCAGTGA
PBM binding z-score [1]: 0.564
PBM binding z-score [2]: 1.65
PBM binding z-score [3]: 1.03
PBM binding z-score [4]: 0.0242
PBM binding z-score [5]: 4.6
PBM binding z-score [6]: 5.41
PBM binding z-score [7]: 2.88
PBM binding z-score [8]: 5.88
PBM binding z-score [9]: 2.27
PBM binding z-score [10]: 3.86

ATCTCTAGGTGAGACTCAGTTCAGTGAAGAACGC
PBM binding z-score [1]: 4.55
PBM binding z-score [2]: 3.85
PBM binding z-score [3]: 0.96
PBM binding z-score [4]: -0.0812
PBM binding z-score [5]: -0.0769
PBM binding z-score [6]: 1.31
PBM binding z-score [7]: 0.653
PBM binding z-score [8]: 0.361
PBM binding z-score [9]: 0.0758
PBM binding z-score [10]: 0.707

TCGACTAGGTTAGGGGCATTCAGAATGGCGTCGA
PBM binding z-score [1]: 2.47
PBM binding z-score [2]: 1.86
PBM binding z-score [3]: 0.0313
PBM binding z-score [4]: -0.271
PBM binding z-score [5]: 0.688
PBM binding z-score [6]: 0.539
PBM binding z-score [7]: -0.0457
PBM binding z-score [8]: 0.602
PBM binding z-score [9]: -0.239
PBM binding z-score [10]: 1.26
